# In PubChem BioAssay (NCI):
# About 83,000 compounds went through this panel and 20% of them were active in at least one assay; those are over-represented in the sample as a whole.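 How to read the values: 0–100, growth inhibition (40 = 60% inhibited); 0, no net growth; -100 to 0, cell death (-40 = 40% of starting cells died; -100 = all dead).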 Activity calls are given as the source filed them. How the source made its calls: active means growth percent below 10; inactive means the rest.
# Test system: MALME-3M melanoma
# Experiment: NCI-60 one-dose screen, 48 h (100 = growth as untreated, 0 = no growth, -100 = all killed)
# Settings: 10 µM unless noted
row,Structure (SMILES),growth
1,CCn1cc(-c2cc(-c3ccc(Cl)cc3)nc(N)n2)c(-c2ccc(Br)cc2)n1,93.8% (inactive)
2,CCOC(CNC(=O)c1cccc([N+](=O)[O-])c1)OCC,96.8% (inactive)
3,Cc1cccc([N+](=O)[O-])c1I,116% (inactive)
4,CCOc1cc(NC(=O)c2ccccc2)c(OCC)cc1N,147% (inactive)
5,CN(C)CCOc1ccc(/C(=C(/CCCl)c2ccccc2)c2ccccc2)cc1,-57.8% (active)
6,Nc1nc(N)c2c(n1)NC(c1ccc(F)cc1)C1CCc3ccccc3C1=N2 (configuration not stated),17.2% (inactive)
7,CNC(=O)c1cc(Oc2ccc3nc(NC(=O)c4ccc5ncccc5c4)sc3c2)ccn1,80.5% (inactive)
8,CC1(C)CC[C@]23CC[C@]4(C)[C@H](CC[C@@H]5[C@@]6(C)C/C(=C/c7ccncc7)C(=O)C(C)(C)[C@@H]6CC[C@]54C)[C@H]2[C@H]1OC3=O,67.6% [100 µM] (inactive)
9,CC1=CC[C@@H]2C(C)(C)C(=O)CC[C@@]2(C)[C@@H]1COc1ccc2ccc(=O)oc2c1,78% (inactive)
10,COc1ccc(/C=C/C=C\C(=O)c2ccc(-n3ccnc3)cc2)cc1,92.8% (inactive)
11,CCc1cccc(Cl)c1,120% (inactive)
12,Cc1ccc(S(=O)(=O)n2cc(C(=O)C(=O)N3CCCCC3)c3ccccc32)cc1,84.8% (inactive)
13,Cn1cc(-c2noc(-c3cn(C)c4ncc(F)cc34)n2)c2cc(Cl)ccc21,48.1% (inactive)
14,O=C(Nc1cccc2ccccc12)c1cc2ccccc2cc1O,-12.3% (active)
15,C#C[C@]1(O)CC[C@H]2[C@@H]3CC=C4c5nc(Nc6ncccn6)sc5CC[C@]4(C)[C@H]3CC[C@@]21C,47.6% (inactive)
16,CC(=O)OC[C@]12CC[C@@H](C(=O)CBr)[C@@H]1[C@H]1CC[C@@H]3[C@@]4(C)CCCNC(C)(C)[C@@H]4CC[C@@]3(C)[C@]1(C)CC2,-75.7% [100 µM] (active)
17,O=S(=O)(c1ccc(N/N=C\c2ccccc2Cl)cc1)c1ccc(N/N=C/c2ccccc2Cl)cc1,94.6% (inactive)
18,Nc1nc(Cl)c2ncn(Cc3cc4c(cc3I)OCO4)c2n1,63.7% (inactive)
19,Cc1ccc2c(c1)/C(=N\N=C/c1cn(C(C)C)c3ccccc13)C(=O)N2,16.2% (inactive)
20,O=C1CC(c2ccccc2)Cc2nc3ccc(Cl)cc3cc21 (configuration not stated),34% (inactive)
21,C=C(C)[C@@H]1CC[C@]2(C(N)=O)CC[C@]3(C)[C@H](CC[C@@H]4[C@@]5(C)CC[C@H](O)C(C)(C)[C@@H]5CC[C@]43C)[C@@H]12,-57.1% [100 µM] (active)
22,COc1ccc(-c2cc(-c3ccc(Cl)cc3)nc(SCCCCCCC(=O)NO)n2)cc1,11.7% (inactive)
23,Cc1cc[n+](CCCCCCCCCC[n+]2ccc(C)cc2)cc1,113% (inactive)
24,CCCSc1nc(N)nc2nc[nH]c12,249% (inactive)

# Test system: MDA-MB-231 breast
# Experiment: as above
# Settings: 10 µM unless noted
row,Structure (SMILES),growth
1,O=C(CSc1nc2ccc([N+](=O)[O-])cc2[nH]1)Nc1ccc(F)c(Cl)c1,30.8% (inactive)
2,Cc1cc(C)c(O)c(CNCCCCCCNCc2cc(C)cc(C)c2O)c1,-44% (active)
3,CS(=O)(=O)c1cccnn1,102% (inactive)
4,Cc1ccc(S(=O)(=O)Nc2ccccc2)cc1N,83.9% (inactive)
5,Nc1cc(C(=O)O)[nH]c(=S)n1,100% (inactive)
6,COc1ccc(-c2nc3ccccn3c2/C=C/C(=O)c2cc(OC)c(OC)c(OC)c2)cc1OC,21.4% (inactive)
7,O=C(Nc1cccc2cccnc12)c1cc(C(=O)c2ccc(Cl)cc2)n2ccc(-c3ccncc3)cc12,110% (inactive)
8,Cc1cccc(C[C@H](NC(=O)Nc2ccc(C)cc2F)C(=O)N[C@@H]2C(=O)N3C[C@H](O)C[C@H]3C(=O)N3CCN(C)C[C@H]3C(=O)N[C@@H](C)C(=O)N3C[C@H](C)C[C@H]3C(=O)O[C@H]2C)c1,18.7% (inactive)
9,O=C1COCCN1c1ccc(NCc2cn(Cc3cccc4ccccc34)c3ccccc23)cc1,101% (inactive)
10,COc1ncnc2c(-c3ccccc3)cn(COCc3ccccc3)c12,56.9% (inactive)
11,O=C1CN(Cc2ccc(C(=O)NO)cc2)C(=O)[C@@H](Cc2ccccc2)N1,102% (inactive)
12,CC(C)C1=NOC(=O)C1=Cc1cn(-c2ccco2)nc1-c1ccccc1,92% (inactive)
13,c1ccc(-c2nnc(-c3c[nH]c4ncccc34)s2)cc1,86.8% (inactive)
14,COCCCNc1nc(NC(=O)c2cc(Br)cc(C(F)(F)F)c2)cc(-c2cccnc2)n1,75.8% (inactive)
15,CCn1cc(-c2cc(-c3ccc(Cl)cc3)nc(N)n2)c(-c2ccc(Br)cc2)n1,60.6% (inactive)
16,CCOC(CNC(=O)c1cccc([N+](=O)[O-])c1)OCC,92.9% (inactive)
17,Cc1cccc([N+](=O)[O-])c1I,102% (inactive)
18,CCOc1cc(NC(=O)c2ccccc2)c(OCC)cc1N,104% (inactive)
19,CN(C)CCOc1ccc(/C(=C(/CCCl)c2ccccc2)c2ccccc2)cc1,-11% (active)

row,Structure (SMILES),growth
1,Nc1nc(N)c2c(n1)NC(c1ccc(F)cc1)C1CCc3ccccc3C1=N2 (configuration not stated),80.8% (inactive)
2,CNC(=O)c1cc(Oc2ccc3nc(NC(=O)c4ccc5ncccc5c4)sc3c2)ccn1,98.6% (inactive)
3,CC1(C)CC[C@]23CC[C@]4(C)[C@H](CC[C@@H]5[C@@]6(C)C/C(=C/c7ccncc7)C(=O)C(C)(C)[C@@H]6CC[C@]54C)[C@H]2[C@H]1OC3=O,37.5% [100 µM] (inactive)
4,CC1=CC[C@@H]2C(C)(C)C(=O)CC[C@@]2(C)[C@@H]1COc1ccc2ccc(=O)oc2c1,89.4% (inactive)
5,COc1ccc(/C=C/C=C\C(=O)c2ccc(-n3ccnc3)cc2)cc1,94% (inactive)
6,CCc1cccc(Cl)c1,112% (inactive)
7,Cc1ccc(S(=O)(=O)n2cc(C(=O)C(=O)N3CCCCC3)c3ccccc32)cc1,75.2% (inactive)
8,Cn1cc(-c2noc(-c3cn(C)c4ncc(F)cc34)n2)c2cc(Cl)ccc21,52.7% (inactive)
9,O=C(Nc1cccc2ccccc12)c1cc2ccccc2cc1O,-22.1% (active)
10,C#C[C@]1(O)CC[C@H]2[C@@H]3CC=C4c5nc(Nc6ncccn6)sc5CC[C@]4(C)[C@H]3CC[C@@]21C,34.2% (inactive)
11,CC(=O)OC[C@]12CC[C@@H](C(=O)CBr)[C@@H]1[C@H]1CC[C@@H]3[C@@]4(C)CCCNC(C)(C)[C@@H]4CC[C@@]3(C)[C@]1(C)CC2,-71.8% [100 µM] (active)
12,O=S(=O)(c1ccc(N/N=C\c2ccccc2Cl)cc1)c1ccc(N/N=C/c2ccccc2Cl)cc1,81.6% (inactive)
13,Nc1nc(Cl)c2ncn(Cc3cc4c(cc3I)OCO4)c2n1,40.9% (inactive)
14,Cc1ccc2c(c1)/C(=N\N=C/c1cn(C(C)C)c3ccccc13)C(=O)N2,50.5% (inactive)
15,O=C1CC(c2ccccc2)Cc2nc3ccc(Cl)cc3cc21 (configuration not stated),19.5% (inactive)
16,C=C(C)[C@@H]1CC[C@]2(C(N)=O)CC[C@]3(C)[C@H](CC[C@@H]4[C@@]5(C)CC[C@H](O)C(C)(C)[C@@H]5CC[C@]43C)[C@@H]12,-28.4% [100 µM] (active)
17,COc1ccc(-c2cc(-c3ccc(Cl)cc3)nc(SCCCCCCC(=O)NO)n2)cc1,45.8% (inactive)
18,Cc1cc[n+](CCCCCCCCCC[n+]2ccc(C)cc2)cc1,105% (inactive)
19,CCCSc1nc(N)nc2nc[nH]c12,104% (inactive)
